Assay outcomes as filed in PubChem.
NRP1-CendR mod = NRP-1/CendR interaction modulation. inhibition, % at 25 µM. AID 602438. O14786. FAM-RPARPAR peptide binding to NRP-1, fluorescence polarization. 360,000 tested, 0.85% active;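 active = inhibition or corrected inhibition above about 18%, plus a signal ratio from 0.5 to 1.5, limit read from the data, passing the limit was not always enough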
miR122 inh = miR-122 inhibition in Huh7 cells. Huh7 miR-122 Renilla luciferase sensor, 48 h; neutral wells = 0, positive control = 100. activation (reporter increase), % at 12.5 µM. 340,000 tested, 0.3% active;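 active = mean replicate activation score at least 90 and every replicate individually at or above 90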;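 also: higher luciferase means less miR-122 activity so hits act as miR-122 inhibitors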
FID counter = counter-screen for HCV NS3 helicase inhibitors: DNA intercalator displacement; DNA fluorescent intercalator displacement, fluorescence; inhibition, % at 7.9 µM; 290,000 tested, 0.17% active; AID 1845; in the data active = inhibition above about 37%;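 also: 0% = vehicle and 100% = reference compound; higher means more ethidium bromide displaced from hairpin DNA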
RAD54 branch = RAD54 (human) branch migration inhibition; Q92698; RAD54 Holliday junction branch migration, FAM/BHQ fluorescence; inhibition, % at 10.4 µM; 360,000 tested, 0.14% active; AID 602329;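 active = mean normalized replicate activity at least 40 and at least half of replicates scoring 40 or more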;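 also: 0% = median of neutral control wells and 100% = median of positive control wells; inhibitors cause a drop in the FAM fluorescence signal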
N-glyco inh = N-linked glycosylation inhibition; D54 ERlucT glycosylation luciferase reporter, 24 h; percent of 100 nM tunicamycin response; reporter increase, % at 12.5 µM; 360,000 tested, 0.23% active; AID 588692;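 active = mean luciferase reporter signal, scaled so untreated is 0 and the glycosylation-blocking control 100, at or above a set limit in every replicate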;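 also: luciferase carries N-glycosylation sites so blocking glycosylation raises the light; 0% = median of neutral control wells and 100% = median of 100 nM tunicamycin wells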
RAD52 inh = blocks human RAD52 DNA annealing; P43351; recombinant RAD52 DNA annealing, FRET fluorescence; inhibition, % at 18.7 µM; 360,000 tested, 0.46% active;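 active = every replicate showing at least 50% inhibition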
Target sequence (P43351 whole entry, looked up): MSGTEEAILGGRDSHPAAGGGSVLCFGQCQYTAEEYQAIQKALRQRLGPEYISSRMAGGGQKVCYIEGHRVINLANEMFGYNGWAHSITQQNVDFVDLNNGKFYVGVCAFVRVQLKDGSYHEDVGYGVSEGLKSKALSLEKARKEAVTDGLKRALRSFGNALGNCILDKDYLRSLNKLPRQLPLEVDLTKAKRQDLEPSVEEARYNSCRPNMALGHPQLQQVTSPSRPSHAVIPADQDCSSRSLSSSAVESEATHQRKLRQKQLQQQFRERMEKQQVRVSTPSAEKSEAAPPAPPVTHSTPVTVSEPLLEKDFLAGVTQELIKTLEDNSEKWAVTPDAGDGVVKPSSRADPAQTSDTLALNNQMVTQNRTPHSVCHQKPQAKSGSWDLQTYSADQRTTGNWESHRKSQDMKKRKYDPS
Active calls of the source: *; x = no result shown; [ ] = another dose, or the depositor's remark. This is a sample that favours compounds with a hit; in the whole collection about 1.5% have one here.

SMILES | NRP1-CendR mod | miR122 inh | FID counter | RAD54 branch | N-glyco inh | RAD52 inh
CC1Cc2ccccc2N1S(=O)(=O)c1cccc(C(=O)NCCCO)c1 (configuration not stated) | 23.2 | -2.1 | -3.5 | x | -0.6 | x
CNC[C@@H](Cc1ccccc1)NC[C@@H](CC1CCCCC1)NCCCc1ccccc1 | -6.7 | -21.2 | 38.2* | 31.5 | -23.3 | 36.4
CCN(CC)CCNC(=O)c1ccc(NC(=O)c2cccc(S(=O)(=O)N3c4ccccc4CC3C)c2)cc1 (configuration not stated) | 29.5* | 6.6 | 34.3 | 9.9 | -9.7 | 40.8
C[C@@H]1CN([C@@H](C)CO)C(=O)CCCn2cc(nn2)CO[C@@H]1CN(C)Cc1cccc(C(=O)O)c1 | x | -5.3[16.7 µM] | x | 6.2 | x | 17.9
O=C(NCc1ccccc1Br)c1cccc2c1C(=O)c1ccc(-c3ccc(OC(F)(F)F)cc3)cc1S2(=O)=O | 0.7 | 2.1 | x | 11.2 | 156.2* | x
CCN(Cc1ccncc1)C(=O)c1cc(COc2ccc(F)cc2F)on1 | 43.3* | -3.6 | -29.0 | 4.2 | -1.6 | -8.5
CC(=O)C[C@H]1c2cc(C(F)(F)F)ccc2S(=O)(=O)N1C1CCCCC1 | 26.9* | 117.8* | x | -7.4 | 4.1 | -16.1
CCC1(c2ccccc2)NC(=O)N(CC(=O)Nc2ccccc2C(=O)N2CCCCC2)C1=O (configuration not stated) | 21.0* | -1.9 | x | -6.8 | -0.5 | -9.9
CCCCn1c(SCC(=O)Nc2cc(C)on2)nnc1-c1cccnc1 | 21.8* | -3.0 | -15.6 | -7.9 | 0.7 | x
CC(=O)c1cccc(-c2cnc3c(NC=O)cc(-c4ccccc4)cn23)c1 | -18.0 | x | x | 3.2 | 3.1 | -85.4
CCC(C(=O)NC1CC(C)(C)NC(C)(C)C1)c1ccccc1 (configuration not stated) | 7.5 | -3.3 | 1.5 | 0.2 | 2.2 | -2.9
Cc1c(Br)cc(-c2nnco2)cc1Br | 20.8* | -0.3 | -7.2 | x | 1.4 | x
C[C@H](NC(=O)CCC1CCC(=O)N1)c1ccccc1 (some centres not stated) | 19.1* | x | x | 4.9 | 1.9 | -5.4
CN1C(=O)c2cc(NC(=O)c3ccccc3Cl)ccc2OC[C@@H]2O[C@H](CC(=O)O)CC[C@H]21 | x | -2.5[16.7 µM] | x | -16.4 | x | 11.1
CNC[C@@H]1OCCCC[C@@H](C)Oc2ccc(NC(=O)CCC(F)(F)F)cc2C(=O)N([C@H](C)CO)C[C@H]1C | x | 2.0[16.7 µM] | x | x | x | x
COc1ccc(CN(C)C[C@H]2OCCCC[C@@H](C)Oc3ccc(NS(=O)(=O)c4ccc(Cl)cc4)cc3C(=O)N([C@@H](C)CO)C[C@@H]2C)cc1 | x | -3.9[16.7 µM] | x | -3.9 | x | 50.6*
NNc1ncnc2c1cnn2-c1ccccc1 | 28.1* | 22.9 | -2.2 | x | -0.9 | x
CC(=O)NCC1COc2ccccc2O1 (configuration not stated) | -2.4 | 0.8 | -0.4 | -4.6 | 1.4 | -8.7
O=C1CC[C@@H]2c3[nH]c4ccc(F)cc4c3CCN12 | x | x | x | -3.4 | x | -18.6
CCOC(=O)C[C@H]1c2cc(F)ccc2S(=O)(=O)N1C1CCCCC1 | 25.8* | -1.6 | x | -4.6 | -0.2 | -0.7
C/C=C/c1ccc([C@@H]2[C@H](CO)N(C(=O)CN(C)C)C23CN(C(=O)C2CCC2)C3)cc1 | x | x | x | x | x | 2.3
C[C@H](CO)N1C[C@H](C)[C@@H](CN(C)Cc2ccc(Cl)c(Cl)c2)Oc2ccc(NS(=O)(=O)c3ccccc3)cc2CC1=O | x | -3.1[16.7 µM] | x | -5.7 | x | 63.7*
O=C(Cc1ccccc1)N1CC2(C1)[C@@H](c1ccccc1)[C@H](CO)N2C(=O)Cc1ccccc1 | x | x | x | x | x | -98.2
CC(C)NC(=O)N(C)C[C@@H]1Oc2ccc(N(C)C)cc2CC(=O)N([C@@H](C)CO)C[C@H]1C | x | -0.5[16.7 µM] | x | 1.5 | x | -3.3
CC1=C(N2CCOCC2)CCC1=O | -10.2 | x | x | -5.3 | 4.2 | -2.1
CCNC(=O)Nc1ccc2c(c1)C(=O)N(C)[C@H]1CC[C@@H](CC(=O)NCCN3CCCC3)O[C@H]1CO2 | x | 3.3[16.7 µM] | x | -7.4 | x | x
O=[N+]([O-])c1cccc(CN2[C@@H](Cc3ccccc3)COCCS2(=O)=O)c1 | 12.3 | -3.6 | x | 6.2 | -5.0 | x
COc1ccccc1N1CCN(C(CNC(=O)c2ccc3c(c2)OCO3)c2cccnc2)CC1 (configuration not stated) | 29.0* | -6.4 | -12.1 | -6.1 | 0.3 | x
